Assay outcomes deposited in PubChem BioAssay by The Scripps Research Institute Molecular Screening Center.
Only some compounds are listed: those with a hit (about 1.1% of all), similar ones and a draw of the others.
MsrA inh: inhibitors of bovine MsrA. purified bovine MsrA, absorbance read-out. inhibition, % at 15.5 µM. hit rate 0.75% among 360,000. AID 651718; in the data active means inhibition above about 4.5%;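 further: 0% = vehicle wells with enzyme and 100% = reference inhibitor wells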
PKA-R1A act: PKA-R1A complex activation. P00514+P68181. PKA-R1A dissociation, Cy5-IP20 fluorescence polarization; scaled: DMSO 0%, 113 µM cGMP 100%. activation, % at 11.4 µM. hit rate 0.083% among 340,000. AID 504707;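 active means percent activation above the mean of all tested compounds plus 3 SD, cut at about 19% in these data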;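 further: higher means more PKAc released from R1A so a rise in polarization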
PKA-R2B act: activates the human PKA-R2B holoenzyme complex; P22694+P31323; PKA-R2B holoenzyme dissociation, Cy5-IP20 fluorescence polarization; R2B truncated from residue 108, S112A mutant; 0% DMSO only, 100% 113 µM cGMP; activation, % at 11.4 µM; hit rate 0.079% among 340,000;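 active means activation above a cutoff set at the mean over all compounds plus 3 SD, cut at about 18% in these data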;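 further: higher means more holoenzyme dissociation and a rise in polarization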
MsrA act: bovine methionine sulfoxide reductase A activation. purified bovine MsrA, absorbance read-out. activation, % at 10.6 µM. hit rate 0.3% among 360,000. AID 602163; in the data active means activation above about 7.5%;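 further: 0% = vehicle and 100% = reference activator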
R1A FP artifact: fluorescence polarization artifact in PKA-R1A activator counter-screen; shares compounds with PKA-R1A act; Cy5-IP20 peptide alone, fluorescence polarization artifact counterscreen; activation, % at 11.4 µM; hit rate 7% among 280; AID 504799;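 active means mean activation over triplicate runs exceeds the adjusted cutoff derived for the parent primary screen, cut at about 19% in these data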;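 further: no PKA protein present so any polarization rise reflects compound interference; 0% = tracer peptide mix alone and 100% = mix with added PKA catalytic subunit; higher means stronger polarization artifact and likely false positive in parent screen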
PKA-R1A confirm: confirmation of PKA-R1A complex activators; shares compounds with PKA-R1A act; Cy5-IP20 fluorescence polarization, PKA-R1A holoenzyme dissociation; activation, % at 11.4 µM; hit rate 9% among 280;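 active means mean activation over replicate wells exceeds the adjusted hit threshold taken from the earlier primary screen, cut at about 20% in these data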;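 further: 0% = holoenzyme mix with DMSO only and 100% = cGMP-activated control wells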
Target sequence (P00514 whole entry, looked up): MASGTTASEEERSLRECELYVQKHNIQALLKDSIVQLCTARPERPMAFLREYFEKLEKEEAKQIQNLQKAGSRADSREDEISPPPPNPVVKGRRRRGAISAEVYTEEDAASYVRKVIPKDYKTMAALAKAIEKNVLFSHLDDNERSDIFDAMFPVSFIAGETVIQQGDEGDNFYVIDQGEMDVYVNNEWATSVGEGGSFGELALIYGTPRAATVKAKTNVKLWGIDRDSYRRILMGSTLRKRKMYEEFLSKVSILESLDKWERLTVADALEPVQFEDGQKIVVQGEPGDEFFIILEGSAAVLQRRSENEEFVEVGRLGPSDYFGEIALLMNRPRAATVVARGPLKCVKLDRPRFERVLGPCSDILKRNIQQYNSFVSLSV
* hit, by the source's call; nt = not tested or not shown.

SMILES	MsrA inh	PKA-R1A act	PKA-R2B act	MsrA act	R1A FP artifact	PKA-R1A confirm
N#Cc1ccc(OCCCN2CCC(C(O)(C3=CCCC3)c3ccccc3)CC2)cc1 (centres undefined)	0	nt	nt	nt	nt	nt
Cc1ccc(-n2ncc3c2CC(C)(C)CC3NC(=O)CCN2CCCCC2=O)cc1 (centres undefined)	1	-4	-4	-3	nt	nt
CC[n+]1c(P(=O)([O-])c2ccccc2)[nH]c2ccccc21	-1	21*	-5	1	6	4
COc1ccc(/C=C2\SC(=O)N(CC(=O)Nc3ccccc3O)C2=O)cc1OC	1	4	-2	-2	nt	nt
O=C(Nc1nccs1)C1CC=CCC1C(=O)OCC(F)(F)C(F)F (centres undefined)	-1	-5	-7	-3	nt	nt
COCC(=O)N(C)C[C@H]1Oc2ncc(Br)cc2C(=O)N([C@@H](C)CO)C[C@H]1C	-1	-1	1	-3	nt	nt
N#C/C(=C\c1cccc(O)c1)C(=O)N1CCCCC1	0	7	-3	-3	nt	nt
O=C(O)c1ccc2cccnc2n1	1	20*	2	-2	5	2
Brc1ccccc1CN1CCC(N2CCCCC2)CC1	1	21*	9	-3	5	6
CN(C)CCCNc1nc(N)c([N+](=O)[O-])c(NCCO)n1	3	10	-9	-2	nt	nt
COc1ccc(CNC(=O)COC(=O)c2ccc(S(=O)(=O)N3CCOCC3)cc2)cc1	0	6	0	-3	nt	nt
Nc1nc(SCC(=O)Nc2ccc3c(c2)CCC3)n[nH]1	-2	19*	-5	-11	6	1
Cc1ccc2c(=O)n3c(nc2c1)C(Cc1ccccc1)NC(=O)c1cc(Cl)ccc1-3 (centres undefined)	1	nt	nt	nt	nt	nt
CN(C)c1ccc(Cc2ccc(N(C)C)cc2)cc1	-1	21*	-3	0	-2	0
O=C(Nc1ccc(N2CCN(c3ccc(O)cc3)CC2)cc1)Oc1ccccc1	0	20*	16	-5	15	17
Nc1[nH]c(C(=O)c2ccccc2)c(-c2ccccc2Cl)c1C(=O)NCCc1c[nH]c2ccccc12	0	nt	nt	nt	nt	nt
CCC1=NN(C(=O)Cc2ccc(OC)cc2)C(O)(C(F)(F)F)C1 (centres undefined)	1	19*	8	0	3	-1
CCCCC(=O)N1CCN(c2nc3ccc(OCC)cc3s2)CC1	0	-1	-1	0	nt	nt
NC(=O)CSc1nc2ccccc2n1Cc1ccccc1	1	21*	-3	-3	2	-1
COc1cc(/C(C)=N/NC(=O)c2ccc(CSc3nncn3C)cc2)cc(OC)c1OC	1	-6	2	3	nt	nt
CC(OC(=O)c1ccccc1O)C(=O)Nc1ccc(Cl)cn1 (centres undefined)	1	19*	-7	-1	0	-2
O=C(O)CN1C(=O)/C(=C\c2cc(Br)ccc2OCc2ccc([N+](=O)[O-])cc2)SC1=S	2	25*	1	-4	1	1
FC(F)(F)c1ccc(N/N=C/c2cccnc2)nc1	3	2	-6	-4	nt	nt
COC(=O)CNC(=O)COc1ccccc1	-1	20*	4	-12	-3	-1
CC1C(=O)N(Cc2cn(CCC3OCCO3)nn2)CCS(=O)(=O)N1Cc1ccc(-c2ccc(F)cc2)cc1 (centres undefined)	0	20*	-13	-3	2	2
SMILES	MsrA inh	PKA-R1A act	PKA-R2B act	MsrA act	R1A FP artifact	PKA-R1A confirm
COc1ccc(C(=O)Nc2nc(C)c(C(=O)N(C)C)s2)cc1OC	2	-6	-1	1	nt	nt
CCN(CC)c1ccc(/C=N/Nc2nc(C)cc(C)n2)cc1	3	nt	nt	-5	nt	nt
COc1ccc(-c2[nH]n(-c3ccc([N+](=O)[O-])cc3)c(=O)c2C=NCC2CCCO2)cc1 (centres undefined)	2	20*	10	-3	4	2
O=C(CCc1ccccc1)NCCC1=CCCCC1	0	9	8	-3	nt	nt
Cc1[nH]nc2c1C(c1ccccc1)N(c1ccccc1)C2=O (centres undefined)	0	nt	nt	nt	nt	nt
CC(NC(=O)CSc1nc2c(c(C(F)(F)F)n1)CCc1ccccc1-2)c1ccccc1 (centres undefined)	-1	19*	-5	-2	6	3
O=C(CCC(=O)c1ccccc1)Nc1ccc(C(=O)O)cc1	0	19*	-1	4	1	-1
CCOc1ccc(N=Cc2ccc([N+](=O)[O-])cc2)c(O)c1	0	21*	-9	6	1	5
O=C(NCCCc1ccncc1)C1CCC(=O)N(CCc2cccc(F)c2)C1 (centres undefined)	2	-5	-6	-2	nt	nt
CN(CCOc1ccc(Cl)cc1)C(=O)c1ccccc1SCC(=O)N1CCCC1	0	21*	8	-3	8	2
COc1ccc(CN(C)C(=O)/C=C/[C@H]2O[C@@H](n3cnc4c(N)ncnc43)[C@H](O)[C@@H]2O)cc1OC	1	nt	nt	-3	nt	nt
CSc1ncccc1C(=O)OCC(=O)NC1CC1	1	20*	8	-2	4	3
CCN(Cc1ccccc1)C(c1ccccn1)c1nnnn1C1CCCCC1 (centres undefined)	-1	-8	-9	0	nt	nt
Cc1ccc(-c2csc3nc(CSc4nnc(-c5ccc(Cl)cc5)n4C)[nH]c(=O)c23)cc1	-1	11	-4	-5	nt	nt
O=C(/C=C/c1ccco1)NCC1COc2ccccc2O1 (centres undefined)	0	19*	8	-5	-5	-4
O=C(Nc1cccc(Cl)c1)Nc1nnc(-c2ccncc2)s1	1	22*	7	-5	26*	26*
CCN(C(=O)COC(=O)c1ncc(Cl)c(Cl)c1Cl)c1c(N)n(Cc2ccccc2)c(=O)[nH]c1=O	0	-6	-3	0	nt	nt
COc1cc(/C=N/NC(=O)c2cnccn2)cc(OC)c1OC	2	1	-4	-6	nt	nt
CCc1nn(C(CC)C(=O)NCCCN2CC(C)CC(C)C2)c(=O)c2cc3oc(C)cc3n12 (centres undefined)	0	14	3	-13	nt	nt
O=C(NCc1ccccc1)c1cccc(NC(=O)c2ccco2)c1	1	22*	5	-2	10	7
[O-][n+]1ccccc1SCc1ccccc1	1	19*	3	-1	2	3
CC(C)(CNC(=O)CNC(=O)c1ccc(Cl)cc1Cl)N1CCOCC1	-1	-1	6	0	nt	nt
Cc1cccc(NS(=O)(=O)c2c(C(=O)N3CCCC3)c(C)n(C)c2C)c1	0	21*	-3	-12	4	2
COc1ccc(NC(=O)Cn2nnc(-c3ccccc3NC(=O)c3ccco3)n2)cc1	0	20*	8	-1	2	6
